# Results taken from PubChem BioAssay AID720711 (National Center for Advancing Translational Sciences (NCATS), 2013).
# Hit rate of the full screen: of about 360,000 compounds, about 290 (0.081%) were called active. Many of the other results were omitted from the sample, so actives are more common in it than they were. Values without a mark were called inactive. Calls follow the shape of the dose curve; as a rule, active = well fitted activation curve with a large enough effect; inconclusive = small, poorly fitted or top-dose-only effect; inactive = no such curve, though single readings can be large or run the other way.
# Target: Rap guanine nucleotide exchange factor 4 (Homo sapiens) (UniProt Q8WZA2)
# Sequence (Q8WZA2 whole entry, looked up): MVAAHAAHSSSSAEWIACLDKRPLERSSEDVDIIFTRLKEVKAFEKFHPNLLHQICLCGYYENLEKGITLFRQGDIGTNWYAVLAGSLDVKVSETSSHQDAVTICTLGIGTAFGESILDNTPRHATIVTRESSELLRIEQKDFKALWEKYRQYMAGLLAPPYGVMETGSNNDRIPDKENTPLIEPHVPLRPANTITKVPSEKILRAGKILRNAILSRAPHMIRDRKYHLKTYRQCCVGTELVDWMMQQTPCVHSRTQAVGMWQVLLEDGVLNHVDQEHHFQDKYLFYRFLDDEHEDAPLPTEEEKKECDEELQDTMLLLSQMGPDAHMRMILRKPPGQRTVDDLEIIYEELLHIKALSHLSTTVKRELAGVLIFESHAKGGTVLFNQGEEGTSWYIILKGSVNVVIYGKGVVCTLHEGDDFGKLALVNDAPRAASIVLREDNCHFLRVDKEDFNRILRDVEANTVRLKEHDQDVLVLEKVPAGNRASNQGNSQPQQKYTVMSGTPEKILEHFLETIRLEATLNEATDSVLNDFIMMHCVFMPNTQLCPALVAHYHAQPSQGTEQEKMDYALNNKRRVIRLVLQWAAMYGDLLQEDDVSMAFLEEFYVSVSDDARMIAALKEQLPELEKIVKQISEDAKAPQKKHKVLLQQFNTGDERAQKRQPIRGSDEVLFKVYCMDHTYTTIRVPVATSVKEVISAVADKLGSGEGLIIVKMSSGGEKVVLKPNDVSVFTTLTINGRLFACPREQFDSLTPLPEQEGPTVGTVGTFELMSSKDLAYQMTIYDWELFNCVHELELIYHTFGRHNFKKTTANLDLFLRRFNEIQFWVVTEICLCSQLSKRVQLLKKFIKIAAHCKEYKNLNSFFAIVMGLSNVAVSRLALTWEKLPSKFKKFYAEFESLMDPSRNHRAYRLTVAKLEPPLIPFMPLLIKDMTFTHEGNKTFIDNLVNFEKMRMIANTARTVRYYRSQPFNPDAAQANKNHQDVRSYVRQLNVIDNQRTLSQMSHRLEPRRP
# Test: qHTS for Agonist of cAMP-regulated guanine nucleotide exchange factor 4 (EPAC2): primary screen; also: nearly all actives have a fitted effect of over 50% in size
# Conditions: biochemical qHTS; Potency: EPAC2 activation; series mostly up to 154 µM; activation: at the top concentration
# Excerpt: In multi-cellular eukaryotic organisms, the effects of cAMP are transduced by two ubiquitously-expressed intracellular cAMP receptors, the classic protein kinase A/cAMP-dependent protein kinase (PKA/cAPK) and the more recently discovered exchange protein directly activated by cAMP/cAMP-regulated guanine nucleotide exchange factor (EPAC/cAMP-GEF). Both PKA and EPAC are ubiquitously expressed in all tissues, and an increase in intracellular cAMP levels will lead to the activation of both PKA and EPAC. Therefore, careful dissections of the individual role and relative contribution of EPAC and PKA within the overall cAMP signaling in various model systems are critical for further elucidating the mechanism of cAMP signaling. To date no EPAC-specific antagonists and agonist, as well as isoform-specific agonists have been reported, and developing EPAC-specific pharmacological probes to determine the physiological functions that EPAC play in the overall cAMP-mediated signaling remains a major challenge within the research field. Furthermore, identified regulators of EPAC may lead to new mechanism-based therapeutic strategies specifically targeting the EPAC / cAMP-signaling components as EPAC has been implicated to play important roles in major human pathological conditions such as diabetes, heart disease, and cancer.
# This qHTS will be used to screen the Molecular Libraries Small Molecule Repository (MLSMR) as a concentration-titration series using the NCGC unique quantitative screening (qHTS) platform to find activators for EPAC2. In addition, this assay will also be used as a counterscreen for the EPAC1 qHTS. This fluorescent based assay is developed and validated for EPAC2 that measures exchange using EPAC effector Rap1 complex with BODIPY-GDP, a GDP analog with a tethered fluorophores. Activators are identified by monitoring the change in fluorescence signal as the exchanged free BODIPY-GDP has a reduced fluorescence compared to Rap1-bound BODIPY-GDP. […] in signal (activation) is the desired outcome for the EPAC2 agonist while no activity in this assay is desired for the EPAC1 agonist counterscreen.
# [1] de Rooij, J., Zwartkruis, F. J., Verheijen, M. H., Cool, R. H., Nijman, S. M., Wittinghofer, A., and Bos, J.L. (1998) Nature 396, 474-477
# [2] Kawasaki, H., Springett, G. M., Mochizuki, N., Toki, S., Nakaya, M., Matsuda, M., Housman, D. E., and Graybiel, A. M. (1998) Science 282, 2275-2279
# NIH Chemical Genomics Center [NCGC]
# NIH Molecular Libraries Probe Centers Network [MLPCN]
# Assay Submitter (PI): Xiaodong Cheng, The University of Texas, Medical Branch
# Briefly, three uL of reagents (100 nM EPAC2, 250 nM RAP1B-BODIPY-GDP, 50 uM GDP) were dispensed into a 1536-well Greiner black solid-bottom medium binding assay plate. Controls and test compounds (23 nL) were transferred to the plate via a Kalypsys pin tool equipped with a 1536-pin array. The plates were centrifuged at 1,000 rpm for 15 seconds followed by 5 minute incubation at room temperature. The assay plates were read at 5 minute intervals for 30 minutes in the ViewLux plate reader using 480nm excitation and 540nm emission filters. The results were normalized to the agonist positive control of 6.5 mM cAMP.
# Potency is read from the fitted curve at half-maximal effect.
SMILES,Potency,activation
Cc1occc1-c1nnc(SCC(=O)NC2(C#N)CCCC2)n1C,,3.24%
COCc1cc(C(C)=O)ccc1OC,,-13.4%
Cc1ccc(CSc2nsc(C)c2C#N)cc1,,14.4%
CCOC(=O)/C(C#N)=C/c1ccc(N2CCCCC2)cc1,79.4 µM (active),
Cc1ccc(CNC(=O)c2ccc3c(c2)S(=O)(=O)c2ccccc2C3=O)cc1,,-4.01%
CC(=O)NC12CC3CC(C1)CC(C(=O)N1CCN(S(=O)(=O)c4cccs4)CC1)(C3)C2,,-5.25%
Cc1cc2nc3c(=O)n(Cc4ccccc4)c(=O)[nH]c3nc2cc1N,112 µM (active),
C[C@@H](C(=O)N1CCNCC1)n1cc(CCC(=O)O)nn1,,3.88%
COC(=O)c1ccc([C@@H](O)[C@H](C)C(=O)CC(=O)OC(C)(C)C)cc1,,7.76%
COCCN1CCN(C(=O)c2cc(COc3ccc(F)cc3Cl)on2)CC1,,-3.51%
CCCNC(=S)NC1CC2CCCC(C1)N2CC(C)C (stereo not given),,3.87%
COc1ccc(NS(=O)(=O)c2cc(NC(=O)CC(=O)c3ccc([N+](=O)[O-])cc3)ccc2C)cc1,,-1.43%
COc1ccc(-c2ocnc2C(=O)Nc2ccc3c(c2)CCC3)cc1,,5.82%
CCC(C(=O)NCCC(C)C)N(Cc1ccccc1Cl)C(=O)c1snc(C(N)=O)c1N (stereo not given),,24%
CC(C(=O)NC1CCCC1)N(c1ccc(Oc2ccccc2)cc1)S(C)(=O)=O (stereo not given),,9.13%
Cc1ccc(S(=O)(=O)CCC(=O)OCc2ccccc2)cc1,,7.04%
Cc1nc2ccc(S(=O)(=O)N(C)CC(=O)NC(C)c3ccccc3)cc2s1 (stereo not given),,-5.42%
CC(C)C(NC(=O)OCc1ccccc1)C(=O)OCC(=O)N1C(C)CCCC1C (stereo not given),,"11.3% [at 15.6 µM, 100% = 6.5 mM cAMP response]"
Cc1sc2ncn(CC(=O)NCCN(C)C)c(=O)c2c1S(=O)(=O)N1CCC(C)CC1,,1.43%
COc1ccccc1CCNC(=O)c1c(C)nn(CC(C)C)c1Cl,,0.392%
CCN=C1S/C(=C\c2cc(Br)ccc2OCC(=O)OCC)C(=O)N1CC,,-3.99%
O=C(C1CCC1)N1CCN(S(=O)(=O)c2ccc([N+](=O)[O-])cc2)CC1,,4.71%
CCOC(=O)N1CCC(C(N)=O)CC1,,-9.77%
CCn1cc(NC(=O)Nc2ccc(OC)c(OC)c2)c(C(N)=O)n1,,-3.89%
CC(=O)Oc1ccc(-c2cccc(C(=O)N3CCCCC3)c2)cc1,,4.17%

SMILES,Potency,activation
Cc1cc2c(cc1C)NC(c1ccccn1)C1=C(CC(C)(C)CC1=O)N2 (stereo not given),,"0% [at 15.6 µM, 100% = 6.5 mM cAMP response]"
O=C(O)CCCCCCCCc1cn(CN2C(=O)c3ccccc3C2=O)nn1,,9.02%
CC(Sc1ccccc1F)C(=O)Nc1cccc(S(=O)(=O)N2CCOCC2)c1 (stereo not given),,7.49%
O=C(COC(=O)C1CC2C=CC1C2)Nc1ccccc1 (stereo not given),,6.21%
Cc1ccc(-c2nn(-c3ccccc3)cc2/C=C2\SC(=S)N(CCCCCC(=O)O)C2=O)o1,126 µM (active),
COc1cccc(N(CC(=O)NC2CCCC2)C(=O)CCCC(=O)Nc2ccccn2)c1,,9.06%
N#CCCN1CCN(S(=O)(=O)c2ccc(S(=O)(=O)NC3CC3)cc2)CC1,,9.89%
O=C(CNC(=O)c1ccccc1F)OCC(=O)c1c[nH]c2ccccc12,,-5.16%
COC(=O)[C@]12CCCCC=C1N(Cc1ccco1)C(=O)[C@H](CC(=O)NCCCCc1ccccc1)C2,,5.99%
O=C(CSc1ccc(-c2cccs2)nn1)Nc1ccccc1F,,5.38%
Cc1ccc(S(=O)(=O)N2CCC(C(=O)N[C@@H](C)C(=O)NCCc3ccccc3)CC2)cc1,,8.21%
CCOC(=O)c1c(NC(=S)Nc2ccccc2)sc2c1CCN(C)C2,,0.898%
CC1CCN(c2ccc3c(c2)S(=O)(=O)c2cc(C(=O)O)ccc2C3=O)CC1,,3%
CCNC(=O)N1CCN(S(=O)(=O)c2ccc3c(c2)OCCCO3)CC1,,-0.0776%
O=C(COc1ccc(S(=O)(=O)N2CCOCC2)cc1Cl)N1CCOCC1,,10.3%
Cc1cc(Cl)c2oc(C(=O)N3CCC(O)(c4ccccc4)CC3)c(C)c2c1,,3.33%
COc1ccccc1CNS(=O)(=O)c1cc2c3c(c1)CCC(=O)N3CCC2,,11.2%
CCO[C@@H]1OC(C(=O)N2CCOCC2)=C[C@H](C)[C@H]1CCCO,,1.25%
Oc1ccc2ccc3cccc[n+]3c2c1,100 µM (active),
COc1ccc(-n2nc(C(=O)NCC(=O)N3CCC(C(N)=O)CC3)c3ccccc3c2=O)cc1OC,,4.38%
CCOc1ccccc1Nc1nnc(SCC(=O)NCC2CCCO2)s1 (stereo not given),,-2.02%
COCC1CCN(C(=O)CCc2nnc(C3(c4ccc(Cl)cc4)CCC3)o2)C1 (stereo not given),,-0.78%
Cc1cc(C)c(S(=O)(=O)N2C=CC(C(F)(F)F)=NCC2)c(C)c1,,6.38%
Cc1ccc(N=C2SCCCN2C(=O)c2cccc(N3C(=O)CCC3=O)c2)cc1Cl,,0.48%
C=CCNC(=O)CCCC(=O)NCC=C,,-4.06%
